# Test results published in PubChem BioAssay.
# “And” between values parts separate entries of the source, which are not always exact repeats. Equal values may be shown once. The source made the active and inactive calls.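 Rule for the calls, unless noted: active = compounds whose cell count with miR-34 switched on is under 0.7 times the count with it off; inactive = the rest.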
# How the values were obtained:
# [1] = P. berghei load reduction in hepatocytes – cell-based, HepG2, luciferase luminescence, HepG2 viability, primary screen (AID 624349; in the data active = parasite load remaining mostly below about 12%, no sharp cut-off; inactive = mostly above about 10%;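 note: 100% = mean of DMSO negative control wells on the same plate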); details: P. berghei liver stage in HepG2, luciferase luminescence, concentration not given here; parasite load remaining: stronger effect = lower value; viability: measured here: HepG2 viability without parasites
# [2] = stimulators of insulin release from INS-1E, primary screen, cell-based, 5 mM glucose, NPC library (AID 1117329;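 active = compound raises insulin release from rat beta cells at 5 mM glucose, no numeric limit stated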); details: rat INS-1E insulin secretion, at 10 µM, stronger effect = higher value
# [3] = growth inhibition of GSK3B-pretreated HCT116 cells – cell-based, CellTiter-Glo, 0.2 to 20 µM (AID 1117336;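 active = compounds lowering colon cancer cell viability after pretreatment blocking the GSK3B kinase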); details: HCT116 viability after GSK3B inhibitor, at 20 µM, stronger effect = higher value
# [4] = inhibition of endothelial tube formation, primary screen, imaging, VEGF stimulated, CD31 staining, tube area, NPC library (AID 1117340;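 active = compound that reduces growth-factor-driven endothelial tube area in a mixed cell culture, no cutoff stated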); details: VEGF-stimulated ADSC/ECFC co-culture, at 10 µM, stronger effect = higher value
# [5] = GLP1 release stimulators, primary, NCI-H716, NPC library (AID 1117341;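 active = compound raises GLP1 secretion from the human gut endocrine cells, with no numeric limit stated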); details: NCI-H716 cells, at 10 µM, stronger effect = higher value
# [6] = HCT116 colon cancer cell growth inhibition, primary screen, CellTiter-Glo luminescence, NPC library (AID 1117342;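 active = compounds that lower survival of HCT116 colon cancer cells in the luminescence readout, no numeric limit stated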); details: at 20 µM (top of the series)
# [7] = reduced SW480 viability measured with CellTiter-Glo, NPC library, primary (AID 1117343;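 active = compounds that lower viability of the colon cancer cells in the luminescence readout, with no numeric limit stated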); details: CellTiter-Glo luminescence; at 20 µM (top of the series) unless noted
# [8] = NPC library primary testing for decreased DLD-1 cell viability via CellTiter-Glo (AID 1117346;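 active = compounds that lower survival of DLD-1 colon cancer cells in the luminescence readout, no cutoff given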); details: DLD-1 viability, CellTiter-Glo luminescence; at 20 µM (top of the series)
# [9] = target: 6-phosphogluconate dehydrogenase, decarboxylating (Homo sapiens) (UniProt P52209); test: inhibition of human phosphogluconate dehydrogenase – biochemical, recombinant enzyme, NADPH absorbance, primary screen (AID 1159550;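 active = at least 20% inhibition of 6-phosphogluconate dehydrogenase activity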); details: recombinant 6PGD, NADPH absorbance 341 nm; at 10 µM; stronger effect = higher value
# Sequence of 6-phosphogluconate dehydrogenase, decarboxylating (Homo sapiens) (P52209 whole entry, looked up): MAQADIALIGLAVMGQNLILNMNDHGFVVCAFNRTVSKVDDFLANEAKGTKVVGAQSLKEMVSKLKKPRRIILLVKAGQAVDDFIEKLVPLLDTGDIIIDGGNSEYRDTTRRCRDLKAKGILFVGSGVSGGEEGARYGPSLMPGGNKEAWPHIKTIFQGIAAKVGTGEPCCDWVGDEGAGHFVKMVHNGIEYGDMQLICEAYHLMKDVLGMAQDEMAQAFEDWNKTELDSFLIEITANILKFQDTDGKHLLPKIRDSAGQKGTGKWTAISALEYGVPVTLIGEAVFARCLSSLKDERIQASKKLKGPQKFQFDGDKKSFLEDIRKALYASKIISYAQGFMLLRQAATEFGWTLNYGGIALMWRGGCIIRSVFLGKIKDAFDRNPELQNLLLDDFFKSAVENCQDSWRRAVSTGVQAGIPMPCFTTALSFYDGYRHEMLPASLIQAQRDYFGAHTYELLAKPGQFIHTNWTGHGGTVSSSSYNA
# [10] = modulation of C. elegans fzo-1 (AID 1259413; call rule not given here;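 note: fzo-1 mutant C. elegans worms in liquid wells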); details: C. elegans fzo-1 modulator screen, mean read-out; stronger effect = higher value
# [11] = viability loss with induced miR-34 in A549 – imaging, A549 dox-inducible miR-34, nuclei and caspase counts, primary screen (AID 1347080); details: A549 miR-34 inducible, Hoechst nuclei count, 48 h
# [12] = MELAS cybrid and Rieske KO viability enhancers – cell-based, MELAS cybrids, Rieske KO mouse fibroblasts, CellTiter-Glo, primary screen (AID 1508586;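 active = mean z-score across replicates of 1.96 or higher in either the MELAS or the Rieske mutant cell line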;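 note: z relative to plate mean and SD of compound and empty wells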); details: low glucose
# [13] = target: NAD(+) hydrolase SARM1 (Homo sapiens) (UniProt Q6SZW1); test: blocking NAD cleavage by SARM1 SAM-TIR – cell lysate, NAD-Glo luminescence (AID 1508614;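 active = compound whose remaining NAD level is above about 45 nM, limit read from the data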;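 note: higher remaining NAD means stronger inhibition of SARM1 NADase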); details: SAM-TIR HEK293T lysate NADase, at 1 µM, stronger effect = higher value
# Sequence of NAD(+) hydrolase SARM1 (Homo sapiens) (Q6SZW1 whole entry, looked up, the tested form may be a part): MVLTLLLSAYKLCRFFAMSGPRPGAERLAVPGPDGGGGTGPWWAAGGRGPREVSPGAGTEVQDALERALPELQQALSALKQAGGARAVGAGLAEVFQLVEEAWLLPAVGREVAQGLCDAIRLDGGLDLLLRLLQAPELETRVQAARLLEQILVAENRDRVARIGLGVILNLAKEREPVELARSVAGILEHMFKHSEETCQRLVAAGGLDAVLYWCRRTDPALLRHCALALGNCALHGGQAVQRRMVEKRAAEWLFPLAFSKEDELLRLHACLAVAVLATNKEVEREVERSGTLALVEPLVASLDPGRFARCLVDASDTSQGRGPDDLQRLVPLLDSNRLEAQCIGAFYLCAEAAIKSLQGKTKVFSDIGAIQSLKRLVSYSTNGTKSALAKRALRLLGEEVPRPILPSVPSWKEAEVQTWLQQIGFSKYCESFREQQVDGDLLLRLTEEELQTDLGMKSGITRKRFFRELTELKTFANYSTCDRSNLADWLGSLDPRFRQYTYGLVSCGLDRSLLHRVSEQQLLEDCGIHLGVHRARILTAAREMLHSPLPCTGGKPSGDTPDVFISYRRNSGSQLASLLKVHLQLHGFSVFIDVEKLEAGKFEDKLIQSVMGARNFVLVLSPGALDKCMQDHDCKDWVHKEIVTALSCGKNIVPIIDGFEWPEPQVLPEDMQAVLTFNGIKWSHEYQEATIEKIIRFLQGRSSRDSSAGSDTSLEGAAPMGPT
# [14] = target: Mitogen-activated protein kinase 7 (Homo sapiens) (UniProt Q13164); test: Gal4-ERK5 driven luciferase induction – cell-based, HTS, primary screen (AID 1508626;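 active = luciferase signal above three times the same-plate solvent-only control wells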;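 note: luciferase driven by Gal4-ERK5 fusion binding five Gal4 sites before minimal TATA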); details: HeLa Gal4-ERK5 transactivation, 18 h, at 5 µM, stronger effect = higher value
# Sequence of Mitogen-activated protein kinase 7 (Homo sapiens) (Q13164 whole entry, looked up, the tested form may be a part): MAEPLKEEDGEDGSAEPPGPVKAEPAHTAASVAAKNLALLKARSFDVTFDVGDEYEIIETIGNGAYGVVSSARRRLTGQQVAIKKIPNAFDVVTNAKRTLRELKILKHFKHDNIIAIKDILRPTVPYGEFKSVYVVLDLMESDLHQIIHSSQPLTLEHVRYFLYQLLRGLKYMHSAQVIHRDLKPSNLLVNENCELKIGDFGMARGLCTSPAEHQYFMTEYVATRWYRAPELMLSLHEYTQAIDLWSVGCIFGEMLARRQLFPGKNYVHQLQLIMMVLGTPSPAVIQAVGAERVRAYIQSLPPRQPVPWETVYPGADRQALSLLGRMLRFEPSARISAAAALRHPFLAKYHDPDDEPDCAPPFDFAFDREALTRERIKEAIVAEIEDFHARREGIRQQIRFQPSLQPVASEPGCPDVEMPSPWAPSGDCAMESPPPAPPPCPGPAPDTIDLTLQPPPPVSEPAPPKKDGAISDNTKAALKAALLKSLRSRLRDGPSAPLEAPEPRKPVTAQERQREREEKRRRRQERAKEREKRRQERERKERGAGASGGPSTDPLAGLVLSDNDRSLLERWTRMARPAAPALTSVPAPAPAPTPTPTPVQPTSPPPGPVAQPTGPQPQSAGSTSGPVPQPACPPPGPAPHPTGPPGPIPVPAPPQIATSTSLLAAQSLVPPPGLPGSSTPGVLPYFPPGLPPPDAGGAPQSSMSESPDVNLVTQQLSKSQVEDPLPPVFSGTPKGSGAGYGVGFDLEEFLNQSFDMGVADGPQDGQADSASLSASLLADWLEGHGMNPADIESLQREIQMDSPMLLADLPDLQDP
# [15] = galactose survival enhancers in mitochondrial complex I cybrids – cell-based, galactose medium, ATP luminescence, primary screen (AID 1645843;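 active = z-score of at least 1.8 in each of two replicates, scored against plate mean and spread of sample wells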;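 note: positive z means more ATP and so rescue of galactose-driven cybrid death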); details: complex I mutant cybrid cells, 72 h, stronger effect = higher value
# [16] = compounds altering viability of human ES cells (AID 493140; call rule not given here;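 note: cells exposed to compounds for four days before counting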); details: human embryonic stem cell survival screen; stronger effect = higher value
# [17] = stronger effect = lower value, cell number ratio, induced over uninduced
# [18] = measured here: relative caspase fold change +Dox/-Dox
# [19] = measured here: total cells with miR-34 induction, stronger effect = lower value
# [20] = measured here: total cells without miR-34 induction
# [21] = MELAS cybrid survival, CellTiter-Glo 48 h, stronger effect = higher value
# [22] = Rieske KO mouse fibroblast survival, CellTiter-Glo 72 h
smiles,measurement,setting,value
CN1[C@@H]2CC(OC(=O)[C@H](CO)c3ccccc3)C[C@H]1[C@@H]1O[C@@H]12 (stereo partly drawn),parasite load remaining,[1],98.9% (inactive) and 107% (inactive) and 26.7% (inactive)
same,viability,[1],102% and 73.5% and 68.5%
same,insulin secretion stimulation,[2],0.9% (inactive)
same,viability decrease,[3],1% (inactive)
same,tube area decrease,[4],-4.7% (inactive)
same,GLP1 secretion stimulation,[5],2.4% (inactive)
same,inhibition of viability,[6],-0.5% (inactive)
same,viability decrease (inhibition),[7],-5.7% (inactive)
same,viability decrease (inhibition),[8],-0.6% (inactive)
same,inhibition,[9],6.42% (inactive)
same,mean signal,[10],252 (inactive)
same,fold change,[11]; [17],0.844 (inactive) and 0.894 (inactive) and 0.852 (inactive)
same,fold change,[11]; [18],1.08 and 0.602 and 0.997
same,cell count,[11]; [19],8470 and 8340 and 9610
same,cell count,[11]; [20],10000 and 9330 and 11300
same,z-score,[12]; [21],-0.375 (inactive) and 0.309 (inactive)
same,z-score,[12]; [22],-0.839 and -0.133
same,remaining NAD,[13],10 nM (inactive)
same,luciferase signal,[14],88 AU (inactive)
same,z-score,[15],-0.01 (inactive) and 0.315 (inactive)
CC1(C)[C@H](C(=O)O)N2C(=O)C[C@H]2S1(=O)=O,parasite load remaining,[1],25.7% (inactive)
same,viability,[1],74%
same,insulin secretion stimulation,[2],-1.5% (inactive)
same,viability decrease,[3],0.3% (inactive)
same,tube area decrease,[4],-3.3% (inactive)
same,GLP1 secretion stimulation,[5],-0.3% (inactive)
same,inhibition of viability,[6],-13.6% (inactive)
same,viability decrease (inhibition),[7],6.5% (inactive)
same,viability decrease (inhibition),[8],3.8% (inactive)
same,fold change,[11]; [17],0.988 (inactive) and 0.885 (inactive) and 0.887 (inactive)
same,fold change,[11]; [18],0.598 and 0.786 and 1.47
same,cell count,[11]; [19],7470 and 7970 and 9900
same,cell count,[11]; [20],7550 and 9000 and 11200
same,remaining NAD,[13],10 nM (inactive)
same,z-score,[15],0.33 (inactive)
COc1ccc(-c2nc3ccc(C4=NNC(=O)CC4C)cc3[nH]2)cc1 (stereo not drawn),insulin secretion stimulation,[2],2.8% (inactive)
same,viability decrease,[3],18.3% (inactive)
same,tube area decrease,[4],80.8% (active)
same,GLP1 secretion stimulation,[5],6.8% (inactive)
same,inhibition of viability,[6],61.7% (active)
same,viability decrease (inhibition),[7],43% (inactive)
same,viability decrease (inhibition),[8],52.3% (active)
same,fold change,[11]; [17],0.906 (inactive)
same,fold change,[11]; [18],1.1
same,cell count,[11]; [19],5650
same,cell count,[11]; [20],6230
same,z-score,[12]; [21],1.76 (inactive)
same,z-score,[12]; [22],0.199
O=C(NCC1CCCCN1)c1cc(OCC(F)(F)F)ccc1OCC(F)(F)F (stereo not drawn),survival,[16],2.25 (inactive)
same,parasite load remaining,[1],-2.69% (inactive) and 85.7% (inactive) and 46.8% (inactive)
same,viability,[1],26.8% and 98.2% and 100%
same,insulin secretion stimulation,[2],3.7% (inactive)
same,viability decrease,[3],-3.9% (inactive)
same,tube area decrease,[4],-3.2% (inactive)
same,GLP1 secretion stimulation,[5],1.7% (inactive)
same,inhibition of viability,[6],21.7% (inactive)
same,viability decrease (inhibition),[7],1.6% (inactive)
same,viability decrease (inhibition),[8],-7.6% (inactive)
same,mean signal,[10],257 (inactive)
same,z-score,[12]; [21],-0.524 (inactive) and 0.18 (inactive)
same,z-score,[12]; [22],0.614 and 0.91
same,luciferase signal,[14],68 AU (inactive)
same,z-score,[15],-1.51 (inactive) and -0.39 (inactive) and 0.37 (inactive)
